We go through 103 compounds from PubChem BioAssay AID602314 (ICCB-Longwood Screening Facility, Harvard Medical School, 2012).

SMILES strings stand for the structures. “And” between values parts separate entries of the source, which are not always exact repeats. Equal entries are not always repeated. Screen size: about 84,000 compounds; about 110 (0.13%) were called active. Rule as the data show it: active = inhibition above about 30% (passing the limit was not always enough); inactive = the rest. The full list was thinned out, with actives kept by preference. A structure can be active in one record and inactive in another.

This experiment has as its system MgrA (MarR family transcriptional regulator), Staphylococcus aureus Newman. Put plainly: S. aureus MgrA activity modulators, primary screen, biochemical, S. aureus Newman, fluorescence polarization (AID 602314).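 Also: 0% = protein plus DNA without compound and 100% = DNA alone without protein; higher means less MgrA bound to DNA so lower polarization.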 As to conditions: MgrA-DNA binding, stronger effect = higher value, concentration not given here.
In the case of `CCOC(=O)N1CCN(Cc2nc3c(c(=O)n(C)c(=O)n3C)n2CC)CC1`, the inhibition is 6.15% (inactive).
On to `O=C(O)COc1ccc(NC(=O)c2ccccc2F)cc1`, for which the inhibition was -2.2% (inactive).
To `CC1=C(C(=O)OCCOC(C)C)C(c2ccccc2OCc2ccccc2)NC(=O)N1` (stereo not drawn) belongs -4.9% (inactive); to `CSc1ncc(C(N)=O)c(N)n1`, -4% (inactive); to `OCC(O)CN(c1ccccc1)c1ccccc1` (stereo not drawn), -1.8% (inactive).
To `Cc1ccc(NC2SC(=O)NC2=O)cc1` (stereo not drawn) belongs 1.7% (inactive); to `CCOC(=O)C1=C(C)N(C)C(C)=C(C(=O)OCC)C1c1ccccc1F`, -0.1% (inactive); to `Cc1ccccc1CNCc1cccs1`, -3.4% (inactive).
Next, `Cc1nc2onc(OCC(=O)OCc3ccccc3)c2c(C)c1C`: 0.6% (inactive); `COCCn1c(N)cc(=O)[nH]c1=S`: 0.65% (inactive).
Regarding `OC1(C(F)(F)F)CC(c2ccccc2)=NN1c1cccc2cccnc12` (stereo not drawn), the inhibition is -1.3% (inactive).
Next, `O=C1C(Nc2ccc(O)cc2)=C(n2nnc3ccccc32)C(=O)c2ccccc21`: -0.3% (inactive); `CN(C(=O)CSc1nncc(=O)[nH]1)c1ccccc1`: -1.65% (inactive); `O=C(O)C1C2CCC(C2)C1C(=O)NCCCN1CCCC1=O` (stereo not drawn): 1.45% (inactive).
`O=C(c1cnn2c(C(F)F)cc(-c3ccccc3)nc12)N1CCCC1`: the inhibition is -0.35% (inactive).
As for `CCOc1ccc(CC(C(=O)O)C(=O)O)cc1`, the inhibition was 0.1% (inactive).
To `N=C1/C(=C/c2ccc(SCc3ccccc3)o2)C(=O)N=C2SC=CN12` belongs 1.55% (inactive); to `C=CCNC(=O)c1ccc(OCC=C)cc1`, 0.4% (inactive); to `CC[N+](C)(CC)CCC[n+]1c(-c2ccccc2)c2cc(N)ccc2c2ccc(N)cc21`, 104% (active) and 0.85% (inactive).
As to `CCOC(=O)CC1=C(C(=O)OCC)C(c2c(F)cccc2Cl)C(C#N)=C(N)O1` (stereo not drawn), the inhibition is 0.2% (inactive).
To `COc1cccc2c1NC(c1cccc(Cl)c1Cl)C1CC=CC21` (stereo not drawn) belongs -1.1% (inactive); to `CCOC(=O)c1sc(NC(=O)c2sc3ccccc3c2Cl)nc1-c1ccccc1`, -3.1% (inactive); to `O=C(O)CNC(=O)c1ccc(Cl)c(Cl)c1`, -1.25% (inactive).
Take `C=CCSc1nc2c(c(=O)[nH]c(=O)n2C)n1C/C=C(\C)Cl`: the inhibition is 3% (inactive).
Next, `CC1OC(O[C@H]2/C=C/C=C/C=C/C=C/C=C/C=C/C=C/[C@H](C)[C@@H](O)[C@@H](C)[C@H](C)OC(=O)CC(O)CC(O)CCC(O)C(O)CC(O)CC3(O)C[C@H](O)C(C(=O)O)C(C2)O3)C(O)[C@H](N)C1O` (stereo partly drawn): 2.9% (inactive).
To `CCN(CC)C(=O)CSc1nc2ccccc2cc1C` belongs 0.6% (inactive); to `COc1ccc(-c2ccc(/C=c3\sc4nc5cc(C)c(C)cc5n4c3=O)o2)c([N+](=O)[O-])c1`, 0.8% (inactive).
Next, `CC1=C(C(=O)OCC2CCCCC2)C(c2ccccc2OCc2ccccc2)NC(=O)N1` (stereo not drawn): -1.8% (inactive); `O=C(NC1CCCCNC1=O)c1ccc(N2CCOCC2)nc1` (stereo not drawn): -0.3% (inactive).
As to `CC/C(=N\OC(=O)c1cccs1)c1ccc(-c2ccccc2F)cc1`, the inhibition was 4.4% (inactive).
Next, `CC[n+]1c(C)n(-c2ccccc2)c2ccc(N)cc21`: 1.45% (inactive); `CCOc1ccc(NC(=O)c2cc(-c3ccc(OC)c(OC)c3)nc3ccccc23)c([N+](=O)[O-])c1`: -1.4% (inactive).
With `COc1ccc(C(=O)COC2=C(C#N)C3(CCCC3)C(C#N)C(=S)N2)cc1OC` (stereo not drawn), the inhibition was -1.5% (inactive).
To `CC1(C)CC(=O)C2=C(C1)OC1=C(C(=O)CC(C)(C)C1)C2c1cn(Cc2ccc(Cl)cc2Cl)nc1-c1ccccc1` belongs -0.5% (inactive); to `N#C/C(=C\C=C\c1ccccc1)c1nc2ccccc2[nH]1`, 9.2% (inactive).
Next, `CC(=O)Nc1ccc(-c2nnc(-c3ccco3)o2)cc1`: -3.3% (inactive); `O=C(COc1ccc(C2Nc3cccc4cccc(c34)N2)cc1)Nc1ccccc1`: 1.95% (inactive).
Next, `c1ccc2c(c1)CCN2c1nc2ccccc2n2cnnc12`: 0.25% (inactive).
As for `Cc1ccc2c(c1)NC(c1cc(Cl)cc(Cl)c1O)c1cccn1-2` (stereo not drawn), the inhibition is 0.6% (inactive).
To `C=CCNC(=O)c1ccc2nc(-c3ccco3)c(-c3ccco3)nc2c1` belongs 59.2% (active).
Next, `O=c1[nH]c(O)c(C=NCCCn2ccnc2)c(=O)[nH]1`: 5.6% (inactive); `COc1ccccc1NC(=O)C1CC(=O)N(CCc2ccccc2)C(=Nc2ccccc2)S1` (stereo not drawn): 0.9% (inactive).
Next, `CC(C)C(=O)N=C1SC2CS(=O)(=O)CC2N1CCc1ccccc1` (stereo not drawn): 0.45% (inactive); `CCOC(=O)C1CCCN(c2c3c(nc4cc(-c5ccc(C)cc5)nn24)CCC3)C1` (stereo not drawn): -2.15% (inactive).
For the compound `CSc1ncnc2sc(-c3ccccc3)cc12`, the inhibition is 0.75% (inactive).
Next, `N=C1/C(=C\c2cccn2-c2ccc3ccccc3c2)C(=O)N=C2SC=NN12`: 4.5% (inactive).
On to `NC(=O)c1ccccc1N=Cc1ccc2ccccc2c1`, for which the inhibition was -2.2% (inactive).
Next, `CCN(CC)CCCN1C(=O)C2C3C=CC(C2C1=O)C1C2C(=O)N(CCCN(CC)CC)C(=O)C2C31` (stereo not drawn): 0.8% (inactive); `O=[N+]([O-])c1cc(C(F)(F)F)cc([N+](=O)[O-])c1Oc1ccc(Cl)cc1Cl`: 3.2% (inactive).
Next, `Cc1cccc(NC(=O)c2cn(-c3ccccc3)nc2-c2cccnc2)c1`: -3% (inactive).
To `CN(C(=O)c1cc2nc(-c3ccco3)cc(C(F)(F)F)n2n1)c1ccc(OC(F)(F)F)cc1` belongs -0.95% (inactive).
In the case of `CC(=O)N1N=C(c2c(-c3ccccc3)c3cc(Cl)ccc3[nH]c2=O)CC1c1cccc(Br)c1` (stereo not drawn), the inhibition was -1.4% (inactive).
Next, `CCc1cccc(CC)c1N1C(=O)C(C)=C(C)C1=O`: -0.9% (inactive); `CSc1n[nH]c(-c2ccc(Cl)cc2)c1C#N`: -2.1% (inactive); `Cc1nc2ccc(C(=O)OCCC(F)(F)F)cc2[nH]1`: -0.25% (inactive).
To `Cc1ccc(-c2nn(CCC(=O)NCCN3CCOCC3)c(=O)c3ccccc23)cc1` belongs 0.2% (inactive).
Next, `COC(=O)c1ccc(C2NN=C(c3ccccc3)S2)cc1` (stereo not drawn): 2.7% (inactive); `CCN(CC)C(=O)Cc1cc(OC)c(OC)cc1Br`: 3.35% (inactive).
As for `CCOC(=O)c1ccc(NC(=O)CC2C(=O)N(c3ccc(F)cc3)C(=O)N2Cc2cccs2)cc1` (stereo not drawn), the inhibition is -1.9% (inactive).
For the compound `Cc1nnc(SCc2ccc(C#N)cc2)s1`, the inhibition is 0.7% (inactive).
To `COc1ccc(N=Cc2nc(-c3ccccc3Br)oc2O)c([N+](=O)[O-])c1` belongs 4.2% (inactive); to `Cc1ccc2c(c1)c1c(n2CC(O)CNCc2ccccc2)CCCC1` (stereo not drawn), -1.7% (inactive); to `CC(=O)Nc1ccc(-c2nc(-c3ccccc3)c3cc(C)ccc3n2)cc1`, 0.5% (inactive).
For the compound `O=C(O)CCc1nn2c(=O)c3ccccc3nc2s1`, the inhibition was -0.2% (inactive).
To `CC1(C)CC(CC#N)(c2ccccc2)CCO1` (stereo not drawn) belongs -1.15% (inactive); to `CCCCn1c(SCC(=O)N(C(C)C)C(C)C)nc2c1c(=O)n(C)c(=O)n2C`, 0.4% (inactive).
Next, `CC1CCCN(c2ncccc2C(=O)NCC2CCCO2)C1` (stereo not drawn): 1.1% (inactive); `O=C(OC(C(=O)c1ccccc1)c1ccccc1)c1cccc(O)c1` (stereo not drawn): -1% (inactive).
Next, `CN1C(=O)C2N=NN(c3ccccc3)C2C1=O` (stereo not drawn): 1.8% (inactive); `CC(NC(=S)Nc1ccc(S(N)(=O)=O)cc1)c1ccc2c(c1)OCO2` (stereo not drawn): 0.45% (inactive).
For the compound `C=CCC1NC(C)(C)Cc2ccccc21` (stereo not drawn), the inhibition is -0.25% (inactive).
Next, `O=C(Nc1ccccc1-c1nc2ccccc2[nH]1)c1ccccc1Br`: -2.6% (inactive); `CS(=O)(=O)c1nc2ccccc2[nH]1`: -4.3% (inactive); `Cc1cc(C)c(C(=O)N2CCCCC2C)c(C)c1` (stereo not drawn): -0.7% (inactive).
To `COc1cccc(O)c1C(=O)NCC(=O)O` belongs -1.1% (inactive); to `CCCc1c(C)nc2c(C)cccc2c1SCCC(=O)O`, 0% (inactive); to `O=C(CC1CCCCC1)NCc1ccco1`, 1.25% (inactive).
Take `O=C(O)c1ccc(Cl)cc1N=Cc1nc(-c2ccc(Br)cc2)oc1O`: the inhibition was -0.9% (inactive).
Next, `CN(C)C(=O)Cn1c(=O)n(S(=O)(=O)c2ccccc2)c2ccccc21`: 7.3% (inactive); `Cn1c(SCC(=O)NCc2ccc(Cl)cc2)nnc1-c1ccc(Cl)cc1`: -0.25% (inactive); `COc1ccc(CC(NC(C)=O)C(=O)O)c(Cl)c1OC` (stereo not drawn): -0.7% (inactive).
Next, `CCN(C(=O)c1cccs1)c1cccc2ccccc12`: -1.8% (inactive); `COc1ccc(O)c(/C=N/NC(=O)c2ccn(Cc3ccc(Cl)cc3)n2)c1`: 2.4% (inactive); `CC(C)(C)c1c[n+](-c2ccccc2)c2n1CCS2`: 0.1% (inactive).
To `CCCN(CCC)S(=O)(=O)c1cccc2c(N)cccc12` belongs -2.2% (inactive).
`CCCCOc1ccc(C2=N/C(=C\c3cc(OC)c(OC)cc3OC)C(=O)O2)cc1`: the inhibition was -1.1% (inactive).
To `C=CCNC(=O)c1cc(Br)cs1` belongs 0.6% (inactive); to `O=C(N/N=C/C1CC=CCC1)c1ccccc1` (stereo not drawn), 2.3% (inactive); to `CCn1cc(S(=O)(=O)Nc2cc(C)on2)cn1`, -2.15% (inactive).
Next, `O=C(c1ccc(Br)cc1)c1cc2cc(Br)cc(Br)c2o1`: 1.1% (inactive).
Next, `O=[N+]([O-])c1ccc(Oc2cccc(Cl)c2)nc1`: -0.6% (inactive); `CCN1CCCc2cc(CN(CCN3CCOCC3)C(=S)Nc3c(C)cc(C)cc3C)ccc21`: 4.95% (inactive).
With `CCN(CC)S(=O)(=O)c1cc2c3c(c1)c(C)cc(=O)n3CCC2`, the inhibition was 0.85% (inactive).
Next, `N#CCCN(C1CCCCC1)S(=O)(=O)c1ccc(Br)cc1`: -0.95% (inactive); `Cc1onc(-c2ccccc2)c1C(=O)N=C(N)c1ccc(Cl)cc1`: -1.9% (inactive); `CC(=O)Oc1ccc(OC(C)=O)c2c1C1C=CC2CC1`: -2.5% (inactive).
Next, `C=CCNC(=O)c1cc(-c2ccccc2O)on1`: 0.8% (inactive).
Next, `O=C(c1ccc(F)cc1)c1c[nH]c(C(=O)NCc2ccc(F)cc2)c1`: -2.05% (inactive); `CCC(=O)Nc1cc(NC(=O)c2ccco2)ccc1C`: -1.65% (inactive).
For `CC(C)(C)C/C(=N/O)c1ccccc1`, the inhibition is 0.2% (inactive).
Consider `Nc1ccccc1C(=O)Nc1ccc(Cl)cc1`, for which the inhibition is -1.3% (inactive).
Turning to `COc1ccccc1C=NC12CN3CN(CN(C3)C1)C2`, the inhibition is 2.95% (inactive).
Next, `S=C(Nc1ccc2[nH]ccc2c1)NC1CC2C=CC1C2` (stereo not drawn): -0.05% (inactive).
